The list is not random: actives were taken first. Their share in the collection is about 2.9%.
PAFAH1B2 FP inh: PAFAH1B2 (human) inhibition. P68402. inhibition, % at 3.39 µM. recombinant PAFAH1B2, FP-rhodamine activity probe, fluorescence polarization. AID 492953. 340,000 tested, 1.2% active;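 active means inhibition above the mean of all tested compounds plus 3 SD, cut at about 24% in these data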;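 further: 0% = enzyme with DMSO and 100% = wells lacking PAFAH1B2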
Target sequence (P68402 whole entry, looked up): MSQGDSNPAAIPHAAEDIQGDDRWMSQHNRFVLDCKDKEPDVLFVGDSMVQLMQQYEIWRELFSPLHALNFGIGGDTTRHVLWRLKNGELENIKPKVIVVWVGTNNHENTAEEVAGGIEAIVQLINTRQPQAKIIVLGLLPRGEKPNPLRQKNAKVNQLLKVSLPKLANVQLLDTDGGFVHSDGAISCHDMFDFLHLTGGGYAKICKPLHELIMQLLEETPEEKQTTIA
rCAG RNA binder: binds r(CAG) RNA repeats; r(CAG) RNA repeat, TO-PRO-1 dye displacement fluorescence; inhibition, % at 3 µM; 370,000 tested, 1.3% active;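 active means inhibition above the plate cutoff, the mean of all test compounds on that plate plus 3 SD, cut at about 35% in these data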;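 further: 0% = DMSO alone and 100% = 100 µM mitoxantrone as full dye displacement; higher means more dye released from RNA so lower well fluorescence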
PAFAH2 inh: PAFAH2 (human) inhibition | Q99487 | AID 492956 | 340,000 tested, 0.99% active | inhibition, % at 3.39 µM | recombinant PAFAH2, FP-rhodamine activity probe, fluorescence polarization;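 active means inhibition above the mean over all tested compounds plus 3 SD, cut at about 30% in these data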;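 further: inhibitors block probe labeling of enzyme so polarization drops; 0% = enzyme with DMSO and 100% = wells lacking PAFAH2 protein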
EBNA-1 inh: blocks EBNA-1 binding to DNA | EBNA-1 DNA binding, fluorescence polarization | 300,000 tested, 0.34% active | AID 1950 | inhibition, % at 14.8 µM; in the data active means inhibition above about 28%
ZTA counter: ZTA (EBV) inhibition in EBNA-1 counter-screen. ZTA-DNA binding, fluorescence polarization. inhibition, % at 11 µM. 320,000 tested, 0.15% active; in the data active means inhibition above about 33%
PAFAH1B3 FP inh: inhibitors of human PAFAH1B3 | Q15102 | recombinant PAFAH1B3, FP-rhodamine probe, fluorescence polarization | inhibition, % at 3.39 µM | 340,000 tested, 0.28% active | AID 492972;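 active means inhibition above the screen-wide average of all tested compounds plus 3 SD, cut at about 25% in these data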;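 further: 0% = enzyme with DMSO only and 100% = wells lacking PAFAH1B3 protein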
Target sequence (Q15102 whole entry, looked up): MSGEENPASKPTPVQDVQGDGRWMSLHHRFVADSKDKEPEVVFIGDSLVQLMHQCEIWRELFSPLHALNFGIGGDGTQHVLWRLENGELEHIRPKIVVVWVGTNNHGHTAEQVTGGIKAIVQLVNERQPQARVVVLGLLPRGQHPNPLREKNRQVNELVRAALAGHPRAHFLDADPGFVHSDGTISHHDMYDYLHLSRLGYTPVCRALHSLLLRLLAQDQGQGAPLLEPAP
* hit, by the source's call; nt = not tested or not shown.

SMILES	PAFAH1B2 FP inh	rCAG RNA binder	PAFAH2 inh	EBNA-1 inh	ZTA counter	PAFAH1B3 FP inh
N#Cc1ccc(S(=O)(=O)N2CCc3[nH]c4ccc(F)cc4c3C2)cc1	38*	12	8	7	10	5
O=S(=O)(NCCNc1ncc(C(F)(F)F)cc1Cl)C(F)(F)F	4	4	4	8	6	7
O=C(N/C(=C/c1cccc(Br)c1)c1nc(=S)[nH][nH]1)c1ccccc1	6	30	7	8	2	9
COc1cc(/C=N/NC(=O)c2cc(-c3ccco3)nc3ccccc23)cc(OC)c1O	2	30	1	-11	3	11
CCOC(=O)Cc1cc(=O)n2[nH]c(C)c(-c3ccccc3)c2n1	-1	16	-3	1	-2	-5
COc1ccc2nc(NC(=O)CSCc3c(C)noc3C)sc2c1	10	3	3	-2	15	7
O=C(Cc1ccc(Cl)cc1)NNC1CC(=O)N(c2ccc3ccccc3c2)C1=O (stereo unspecified)	25*	15	-1	-9	-3	5
CCc1cc(=O)oc2cc(C)cc(OCC(=O)NC3CCN(Cc4ccccc4)CC3)c12	2	-5	4	-8	-5	-1
O=C(Nc1nnc(-c2ccc3c(c2)CCCC3)o1)c1ccc(Cl)cc1Cl	8	57*	5	4	6	7
O=C1CC[C@@H](OCc2ccccc2)CCN1CC[C@H](Sc1ccccc1)c1ccccc1	5	-4	33*	0	-1	-2
Cc1ccc(-n2cccc2C(=O)NS(=O)(=O)c2ccc(C)cc2)cc1	28*	10	-4	2	-7	0
CC(CCc1ccccc1)NS(=O)(=O)c1ccccc1F (stereo unspecified)	29*	-1	4	9	12	6
COc1ccc(C(=O)CSC2=C(C#N)C3(CCCCC3)C(C#N)=C(N)N2)cc1	27*	10	0	-2	2	5
O=C(Cc1ccc(S(=O)(=O)N2CCOCC2)s1)Nc1ccccc1Br	-1	8	0	-5	11	-7
Cc1cc(C)cc(NC(=O)C2(C(=O)C3CC3)CC(c3ccccc3C(F)(F)F)=NO2)c1 (stereo unspecified)	nt	1	nt	nt	nt	nt
Cc1noc(C)c1COc1ccccc1C(=O)NC(C)c1ccc(Cl)cc1 (stereo unspecified)	32*	-2	0	nt	7	9
CCC(=O)Nc1nnc(S(=O)(=O)N(C)Cc2ccco2)s1	3	1	6	-1	-5	4
O=C(O)C(Cc1ccccc1-c1ccccc1)C(=O)O	27*	-1	-4	-8	-14	-4
CSCC[C@H](NC(=O)COc1cc2c(c3oc(=O)c(C)c(C)c13)CCC(C)(C)O2)C(=O)O	62*	30	68*	6	4	0
O=C(CC(c1ccccc1)(c1ccccc1)c1ccccc1)N[C@@H](Cc1ccccc1)C(=O)O	25*	26	0	10	1	4
CC(=O)N1CCN(C(=O)CSc2nc3cccnc3n2C)CC1	nt	2	nt	nt	nt	nt
CCN(CC)CC(=O)NCC1(c2ccccc2)CCOCC1	9	-6	1	5	-7	-2
C=C(C(=O)O)C1CCC2(C)CCCC(C)(O)C2C1 (stereo unspecified)	29*	3	3	-12	6	6
Cc1cccc(C)c1C(=NCCCN(C)C)c1ccccc1	4	-1	4	6	5	10
Cc1ccc(SCc2[nH]nc3c2C2(CCSCC2)C(C#N)=C(N)O3)cc1	38*	11	1	-2	-10	-6
SMILES	PAFAH1B2 FP inh	rCAG RNA binder	PAFAH2 inh	EBNA-1 inh	ZTA counter	PAFAH1B3 FP inh
COc1ccc(C(=O)OCCN2CCN(C3CN(Cc4cn(Cc5ccccc5Cl)nn4)S(=O)(=O)C3)CC2)cc1OC (stereo unspecified)	nt	0	nt	nt	nt	nt
COC(=O)c1ccc2nc(-c3ccco3)c(Cc3ccccc3OC)n2c1	nt	22	nt	nt	nt	nt
Cc1cc(NC(=O)CCN2C(=O)c3ccccc3C2=O)no1	6	-2	-3	7	-13	7
CCOc1ccc(NC(=O)CN(C)C(=O)c2ccc3[nH]c4c(c3c2)CC(C)CC4)cc1OCC (stereo unspecified)	4	1	-4	-1	-2	-4
O=C(Nc1cccc(S(=O)(=O)Nc2ccccc2F)c1)c1ccco1	6	6	-4	nt	nt	9
COc1cc(/C=C2/SC(=S)N(Cc3ccccc3)C2=O)ccc1OS(C)(=O)=O	0	4	-1	12	19	-6
Fc1cccc2sc(Nc3nnc(-c4ccccc4)o3)nc12	12	22	33*	1	19	1
CCNC(=S)Nc1cccc([N+](=O)[O-])c1	nt	nt	nt	0	-8	nt
COc1cc(/C=C/C(=O)OCC(=O)N(C)Cc2ccccc2)cc(OC)c1OC	3	-2	9	nt	nt	5
COc1ccc(Cn2nnnc2CN(Cc2cc3cc(C)ccc3[nH]c2=O)C2CCCC2)cc1	26*	0	4	-7	2	3
CC(C)(C)c1cc(C(=O)C[n+]2ccc(C(=O)NCCCO)cc2)cc(C(C)(C)C)c1O	-1	-2	-5	-8	-14	12
CCCCn1c(C23CC4CC(CC(C4)C2)C3)n[nH]c1=S	29*	0	4	14	3	-1
Cc1c(/C=C2\NC(=O)NC2=O)c2ccccc2n1C	5	2	4	4	-6	5
Fc1ccccc1Cn1ccc2ccc(-c3ccc4ccn(Cc5ccccc5)c4c3)cc21	nt	8	nt	nt	nt	nt
CS(=O)(=O)c1ccc(C(=O)OCC(=O)NC2CCS(=O)(=O)C2)cc1[N+](=O)[O-] (stereo unspecified)	-1	0	3	-2	-10	15
O=C(CN1CCCCC1)NCC1(c2ccccc2)CCCC1	29*	-8	-2	5	-25	2
Cc1ccc(/C=C/C(=O)OCC(=O)Nc2ccccc2Sc2ccccc2)cc1	9	0	-4	-7	1	-3
CC1CCC2C(C1)c1sc(=O)[nH]c1SC2(C)C (stereo unspecified)	68*	-2	-2	8	1	5
O=C(O)c1ccc2c(c1)[C@@H]1C=CC[C@@H]1[C@H](c1ccccn1)N2	33*	82*	49*	20	80*	61*
Cc1ccc(SCCC(=O)Nc2ccccc2Br)cc1	26*	-7	2	5	2	8
O=C(O)c1cn(Cc2ccccc2Cl)c2ccc(S(=O)(=O)N3CCOCC3)cc2c1=O	10	3	-1	-3	-16	-3

Bioassay records: PubChem BioAssay, The Scripps Research Institute Molecular Screening Center
